Values joined by “and” are separate entries in the source; they are usually repeats but may differ in a detail not shown here. Identical values can stand only once. A number with no mark means an inactive call. Active and inactive are the calls of the source.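 Rule for the calls: active = compounds whose cell count with miR-34 switched on is under 0.7 times the count with it off; inactive = the rest.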
assay: sensitizers of A549 cells to miR-34 induction, primary screen, imaging, A549 dox-inducible miR-34, nuclei and caspase counts (AID 1347080); conditions: A549 miR-34 inducible, Hoechst nuclei count, 48 h; active compounds read low; cell number ratio, induced over uninduced; note: test concentration not given here

Row | SMILES | fold change
1 | CC(=O)N(CC(C)C(=O)O)c1c(I)cc(I)c(N)c1I (stereo not given) | 0.901
2 | Cc1cc(C(=O)NNCc2ccccc2)no1 | 0.777
3 | COc1ccccc1S(=O)(=O)Nc1ccc2c(c1)CN(C)C(=O)N2 | 1.02
4 | Cc1cc(C#N)cc(C)c1Oc1nc(Nc2ccc(C#N)cc2)nc(N)c1Br | 0.85
5 | Nc1ncn(C2OC(CO)C(O)C2O)c(=O)n1 (stereo not given) | 0.707
6 | O=C1OC(CN2CCOCC2)CN1N=Cc1ccc([N+](=O)[O-])o1 (stereo not given) | 0.85
7 | CCC(=O)OCC(=O)C1(OC(=O)CC)[C@H](C)C[C@H]2[C@H]3[C@H]([C@@H](O)C[C@@]21C)[C@@]1(C)C=CC(=O)C=C1C[C@H]3Cl (stereo not given in full) | 0.785
8 | Cc1cc(C)c(Nc2ccnc(Nc3ccc(C#N)cc3)n2)c(C)c1 | 0.923
9 | CC(C)(C)C(=O)OCOC(=O)[C@@H]1N2C(=O)[C@@H](N=CN3CCCCCC3)[C@H]2SC1(C)C | 0.956
10 | CNC(=O)c1c(I)c(C(=O)NCC(=O)Nc2c(I)c(C(=O)O)c(I)c(C(=O)NCCO)c2I)c(I)c(N(C)C(C)=O)c1I | 0.94
11 | CNc1ncnc2c1ncn2[C@@H]1O[C@H](CO)[C@@H](O)[C@H]1O | 0.829
12 | Nc1nc(=S)c2ncn([C@@H]3O[C@H](CO)[C@@H](O)[C@H]3O)c2[nH]1 | 1.04
13 | COc1ccc(CC(N)C(=O)NC2C(CO)OC(n3cnc4c(N(C)C)ncnc43)C2O)cc1 (stereo not given) | 1
14 | O=c1ccn(C2OC(CO)C(O)C2O)c(=O)[nH]1 (stereo not given) | 0.86
15 | O=C1NCCN1c1ncc([N+](=O)[O-])s1 | 0.899
16 | CC=C1NC(=O)C2CSSCCC=CC(CC(=O)NC(C(C)C)C(=O)N2)OC(=O)C(C(C)C)NC1=O (stereo not given) | 0.776
17 | CCC(=O)[C@@]1(C)[C@H](C)C[C@H]2[C@@H]3CCC4=CC(=O)C=C[C@]4(C)[C@H]3[C@@H](O)C[C@@]21C | 0.901
18 | CN(C)CC(=O)Nc1ccc2[nH]c(=O)c3ccccc3c2c1 | 0.941 and 0.916
19 | CC1OC(n2cc(F)c(=O)[nH]c2=O)C(O)C1O (stereo not given) | 0.451 (active)
20 | CC1(C)S[C@@H]2[C@H](NC(=O)COc3ccccc3)C(=O)N2C1C(=O)O (stereo not given in full) (tested in a mixture with another compound) | 0.957

Row | SMILES | fold change
21 | Nc1ccn(C2OC(CO)C(O)C2(F)F)c(=O)n1 (stereo not given) | 1.02
22 | CC[N+](CC)(CC)CCC(O)(c1ccccc1)C1CCCCC1 (stereo not given) | 0.878
23 | CNCCC=C1c2ccccc2C=Cc2ccccc21 | 0.862
24 | Cc1cn(C2CC(N=[N+]=[N-])C(CO)O2)c(=O)[nH]c1=O (stereo not given) | 0.983
25 | CC(C=CC(=O)NO)=CC(C)C(=O)c1ccc(N(C)C)cc1 (stereo not given) | 0.905
26 | NC(=S)NN=Cc1ncccc1N | 1.15
27 | c1ccc(CNc2ncnc3nc[nH]c23)cc1 | 1.05
28 | O=C(O)C(O)C(O)C(O)C(O)C(=O)O (stereo not given) (tested in a mixture with another compound) | 0.895
29 | O=C1OC(C(O)CO)C(O)=C1O (stereo not given) | 1.03
30 | CC(C)(C#N)c1ccc(N2C(=O)OCc3cnc4ccc(-c5cnc6ccccc6c5)cc4c32)cc1 | 0.956
31 | CC1CN(c2c(F)c(N)c3c(=O)c(C(=O)O)cn(C4CC4)c3c2F)CC(C)N1 (stereo not given) | 0.949
32 | CCCCN(Cc1ccc(C(=O)NO)cc1)C(=O)Nc1ccccc1 | 0.983
33 | C[C@@H]1C[C@H]2[C@@H]3C[C@H](F)C4=CC(=O)C=C[C@]4(C)[C@@]3(Cl)[C@@H](O)C[C@]2(C)[C@H]1C(=O)COC(=O)C(C)(C)C | 0.917
34 | O=c1[nH]cnc2c1ncn2C1OC(CO)C(O)C1O (stereo not given) | 0.971
35 | Cc1cc(C=CC#N)cc(C)c1Nc1ccnc(Nc2ccc(C#N)cc2)n1 | 0.909
36 | CCCC1C(=O)N2C(N(C)C)=Nc3ccc(C)cc3N2C1=O (stereo not given) | 0.881
37 | CCCCC[C@H](O)/C=C/[C@@H]1[C@@H](C/C=C\CCCC(=O)O)[C@@H](O)C[C@H]1O (tested in a mixture with another compound) | 0.919
38 | CC(Oc1cc(-c2cnn(C3CCNCC3)c2)cnc1N)c1c(Cl)ccc(F)c1Cl (stereo not given) | 0.89 and 0.888
39 | O=C(O)c1cc2cccc([N+](=O)[O-])c2[nH]1 | 0.946
40 | O=c1[nH]c(=O)n(C2CC(O)C(CO)O2)cc1I (stereo not given) | 0.851
